# Compound activity (PubChem)
# S2 tox = reduces viability in counter-screen for ATXN expression inhibitors; S2 cells (HEK-293 line with an ATXN2-luciferase reporter) viability, CellTiter-Fluor protease fluorescence, 24 h; Potency, µM (series often up to 56.7 µM), most hits filed as cytotoxic; 400,000 tested, 0.49% active; AID 651635; note: nearly all actives have a fitted effect of over 40% in size
# KB-V1 cytotox = kills drug-selected multidrug resistant KB-V1 cells; KB-V1 MDR cells viability, CellTiter-Glo, 72 h; Potency, µM (series often up to 46.1 µM), actives largely listed as cytotoxic; 400,000 tested, 3.4% active; AID 1347076; note: % is set by controls: 0 for no effect and ±100 for the full control effect; nearly all actives have a fitted effect of over 60% in size
#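 KB-V1 MDR subline cells in DMEM (phenol-red free, 10% FBS) exposed to compounds in qHTS concentration series for 72 h at 37 degrees C. Viability read by CellTiter-Glo luminescence; concentration-effect curves fitted after normalization and correction.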
# ATXN2 expr inh = reduces ATXN2 reporter expression in HEK-293 cells; HEK-293 ATXN2-luciferase reporter, luminescence, 24 h; Potency, µM (highest dose often 57 µM), without a hit: at the highest dose activity change, negative = inhibition, actives largely listed as inhibitors; 360,000 tested, 0.72% active; note: % is set by controls: 0 for no effect and ±100 for the full control effect; nearly all actives have a fitted effect of over 55% in size
#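 qHTS (up to 57 uM final) was run with 24 h compound exposure of reporter cells at 37 °C. Each well was multiplexed: SteadyGlo luminescence measured ATXN2-luciferase expression after a fluorogenic Gly-Phe-AFC viability readout (25 uM final).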
# HT1080 IDH1KD tx = toxicity to HT-1080 IDH1 knockdown cells (counter line). HT-1080 IDH1 knockdown viability, ATP luminescence, 48 h. Potency, µM (highest dose often 46.1 µM), for the others: top-dose activity, negative = toxicity, usual class: cytotoxic. 360,000 tested, 2% active. AID 686971;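 note: 0% = DMSO wells and -100% = cell-free medium wells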
#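 Using the IDH1-knockdown HT-1080 line run in the same batch and compound series as the NT line, viability after 48 h at 37 °C was determined by CellTiter-Glo luminescence and expressed as % activity.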
# KB-3-1 cytotox = kills parental KB-3-1 adenocarcinoma cells | KB-3-1 viability, CellTiter-Glo ATP luminescence, 72 h | Potency, µM (titrated, usually from 46.1 µM), most hits filed as cytotoxic | 400,000 tested, 1.4% active | AID 1347075; note: % is set by controls: 0 for no effect and ±100 for the full control effect; nearly all actives have a fitted effect of over 60% in size
#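 KB-3-1 parental drug-naive adenocarcinoma cells in DMEM/10% FBS, incubated 72 h at 37 C with pin-transferred compounds across a concentration series. Viability by CellTiter-Glo luminescence; concentration-response curves fitted after normalization.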
# HT1080NT lethal = kills 2HG-producing HT-1080-NT fibrosarcoma cells; HT-1080-NT fibrosarcoma viability, CellTiter-Glo ATP luminescence, 48 h; 360,000 tested, 1.6% active; Potency, µM (series often up to 46.1 µM), without a hit: at the highest dose activity, negative = less viability, usual class: cytotoxic;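 note: NT is the 2HG producing partner of a matched IDH1 knockdown line; 0% = DMSO-treated cells and -100% = media-only wells without cells; nearly all actives have a fitted effect of over 55% in size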
#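 Compounds were tested in concentration-response format on HT-1080-NT cells for 48 hours at 37 degrees C. Cell viability came from CellTiter-Glo luminescence; curves were classified by r2, response magnitude and activity.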
# An asterisk follows results filed as active; i = inactive; u = inconclusive; x = no result shown; [ ] = remark or other dose. Hits are enriched below; roughly 6.2% of the tested compounds scored in any of these assays. Calls come from the whole dose curve; as a rule, active = well fitted curve in the direction sought with a large enough effect; inconclusive = small, poorly fitted or top-dose-only effect, or another doubt; inactive = no such curve, though single readings can be large; an effect the other way counts as inactive or inconclusive. Potency is the fitted concentration of half-maximal effect.
SMILES,S2 tox,KB-V1 cytotox,ATXN2 expr inh,HT1080 IDH1KD tx,KB-3-1 cytotox,HT1080NT lethal
CN(Cc1ccc(Cl)c(Cl)c1)C(=O)c1cccc(S(=O)(=O)N2CCN(Cc3ccccc3)CC2)c1,i,i,-31%,-18%,9.2µM*,-20%
COc1ccc(S(=O)(=O)Nc2ccc(F)c(F)c2)cc1Cl,i,i,-8%,u,i,u
CC1CC(C(F)F)n2nc(C(=O)Nc3sc4c(c3C#N)CCC(C(C)(C)C)C4)nc2N1 (centres undefined),u,u,u,5%,16µM*,4%
OC1CCCN(Cc2c3ccccc3cc3ccccc23)C1 (centres undefined),i,u,18µM*,u,i,u
C=CCSc1nsc(NC(=O)Nc2ccc(F)cc2)n1,8.9µM*,21µM*,u,2.9µM*,u,16µM*
COC(=O)N1CCN(c2ccc(Cl)c(Cl)c2)CC1,i,23µM*,-2%,6%,u,-2%
Cc1ccc(S(=O)(=O)N2CCCCC2C(=O)N2CCN(Cc3ccccc3)CC2)cc1 (centres undefined),i,4.6µM*,-8%,3%,u,6%
COc1cc(/C=C/c2cncc(/C=C/c3cc(OC)c(OC)c(OC)c3)c2)cc(OC)c1OC,x,i,x,x,i,x
Fc1ccc(-c2nn(-c3ccc(Cl)cc3)c3c2cnc2ccc(F)cc23)cc1,i,i,7%,x,i,x
COc1ccccc1Cc1nc2ccccc2nc1SCC(=O)N1CCC(C)CC1,u,i,1%,x,i,x
Cc1cc(=O)n(C)c(=O)n1CCCCCOc1cccc([N+](=O)[O-])c1,i,8.2µM*,-11%,6%,i,1%
COc1ccc(N2C(=O)[C@@H]3C[C@H]2CN3Cc2ccc3nccnc3c2)cc1Cl,i,x,x,x,x,x
N#CC1=C(N)Oc2c(ccc3cccnc23)C1c1ccccc1 (centres undefined),u,i,-35%,u,5.2µM*,u
COc1cccc(NC(=O)c2ccccc2OCC(=O)Nc2ccc(Br)cc2)c1,x,i,x,x,i,x
Cc1ccc(N(CC(=O)Nc2ccc3c(c2)OCCO3)S(C)(=O)=O)cc1,i,i,41%,0%,i,13%
O=S(=O)(c1ccc(N2CCN(S(=O)(=O)c3ccc4c(c3)OCCO4)CC2)nc1)N1CCCC1,i,8.2µM*,-13%,-14%,u,-12%
CC(N)c1csc(NC(=O)c2cc(C(C)(C)C)nn2Cc2ccccc2)n1 (centres undefined),i,u,u,u,u,18µM*
COc1ccc(CCNC(=O)CCc2c(C)nc3c(c(C)nn3-c3ccc(C)cc3)c2C)c(OC)c1,i,i,6%,x,i,x
Cc1ccc(S(=O)(=O)Nc2ccc(Nc3nccn4c(-c5ccccc5Oc5ccccc5)cnc34)cc2)cc1,i,i,11%,17%,i,27%
CC(C)CCN1C(=O)CCC1(C)C(=O)NC1CCCCCCC1 (centres undefined),i,i,2%,-4%,i,0%
COc1ccc(-c2nc3c(C(=O)NCCN(C)C)cccc3c3ccccc23)cc1,u,2.3µM*,0%,u,u,u
COc1ccc(NS(=O)(=O)c2cc(OC)ccc2NC(=O)c2cc(C)oc2C)cc1,u,u,-20%,5.8µM*,u,5.8µM*
COc1ccc(C(C)NC(=O)c2ccc(Cl)cc2)cc1OC (centres undefined),i,21µM*,-14%,-7%,i,-9%
O=C(c1cc2ccccc2o1)N(Cc1ccco1)Cc1cccs1,u,i,7%,0%,i,-1%
COc1ccc(-c2cnnn2-c2ccc(NC(=O)c3c(F)cccc3F)cc2)cc1,x,i,x,x,i,x
CCCN(CCC)CCCNC(=O)c1cc2c(=O)n(C)c3ccccc3c2s1,i,i,-9%,x,i,x
CN(C)c1ccc(CNC(=O)c2cc3ccccn3n2)cc1,i,i,31%,x,i,x
COc1ccc(N2CCN(C(=O)c3cnn(-c4ccc(F)cc4)c3-n3cccc3)CC2)cc1,i,u,6%,x,u,x
